12-LOX inh: ALOX12 (human) lipoxygenase inhibition. P18054. purified 12hLO, xylenol orange hydroperoxide absorbance. Potency, µM (titrated, usually from 108 µM), for inactives: at the highest dose activity change, negative = inhibition, actives largely listed as inhibitors. actives 1.1% (n = 580,000). AID 1671190; also: potency is read from the fitted curve at half-maximal effect
Target sequence (P18054 whole entry, looked up): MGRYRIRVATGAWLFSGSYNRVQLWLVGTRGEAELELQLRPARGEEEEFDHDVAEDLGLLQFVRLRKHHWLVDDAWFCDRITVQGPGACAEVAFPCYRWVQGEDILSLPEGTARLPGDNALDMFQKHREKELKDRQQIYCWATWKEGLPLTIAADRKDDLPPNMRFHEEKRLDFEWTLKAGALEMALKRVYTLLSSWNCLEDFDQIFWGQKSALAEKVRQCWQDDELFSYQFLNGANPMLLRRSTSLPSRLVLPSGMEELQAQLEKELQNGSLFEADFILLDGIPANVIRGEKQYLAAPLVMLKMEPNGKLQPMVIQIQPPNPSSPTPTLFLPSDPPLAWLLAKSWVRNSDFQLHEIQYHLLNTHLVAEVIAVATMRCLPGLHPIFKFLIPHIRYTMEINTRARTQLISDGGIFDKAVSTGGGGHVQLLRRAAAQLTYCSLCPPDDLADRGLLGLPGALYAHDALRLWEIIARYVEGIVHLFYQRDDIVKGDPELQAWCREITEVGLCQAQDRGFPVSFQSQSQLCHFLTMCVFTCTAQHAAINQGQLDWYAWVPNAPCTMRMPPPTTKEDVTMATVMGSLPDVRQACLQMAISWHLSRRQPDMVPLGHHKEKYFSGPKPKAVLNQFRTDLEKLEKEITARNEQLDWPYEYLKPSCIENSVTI
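Purified human 12hLO (150 nM final) in 25 mM Hepes, 0.01% Triton X-100, pH 7.0 was preincubated 15 min at room temperature with compound. Then 40 uM arachidonic acid was added, 30 min. Hydroperoxide was read by Fe-XO absorbance ratio 573/405 nm.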
DT40 TDP1 no CPT: qHTS for Inhibitors of human tyrosyl-DNA phosphodiesterase 1 (TDP1): qHTS in cells in absence of CPT | actives 15% (n = 420,000) | AID 686978, 2013 | DT40 Tdp1-/- hTDP1 cells, no CPT, ATP luminescence, 48 h | Potency, µM (highest dose often 46.2 µM), without a hit: top-dose activity change, negative = growth inhibition, hits mostly inhibitors; also: potency is read from the fitted curve at half-maximal effect; nearly all actives have a fitted effect of over 55% in size
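Cells were dispensed at 400 per well, compounds added by pin tool, plates incubated ≥48 hr at 37 °C, then CellTiter-Glo added for 30 min at room temperature before luminescence reading. Line: DT40 Tdp1-/- complemented with hTDP1; camptothecin omitted.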
HT1080 IDH1KD tx: HT-1080 IDH1 knockdown cell toxicity (counter line) | HT-1080 IDH1 knockdown viability, ATP luminescence, 48 h | Potency, µM (series often up to 46.1 µM), without a hit: at the top dose activity, negative = toxicity, usual class: cytotoxic | actives 2% (n = 360,000) | AID 686971;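 also: potency is read from the fitted curve at half-maximal effect; 0% = DMSO wells and -100% = cell-free medium wells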
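Knockdown cells (IDH1KD HT-1080) received compounds 2 h after plating at 750 cells/well and were kept 48 h at 37 °C in 5% FBS RPMI. A CellTiter-Glo luminescence read gave % activity for curve fitting.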
HT1080-NT tox: kills 2HG-producing HT-1080-NT fibrosarcoma cells; HT-1080-NT fibrosarcoma viability, CellTiter-Glo ATP luminescence, 48 h; Potency, µM (titrated, usually from 46.1 µM), inactives show top-dose activity, negative = less viability, actives largely listed as cytotoxic; actives 1.6% (n = 360,000); AID 686970;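 also: NT is the 2HG producing partner of a matched IDH1 knockdown line; potency is read from the fitted curve at half-maximal effect; 0% = DMSO-treated cells and -100% = media-only wells without cells; nearly all actives have a fitted effect of over 55% in size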
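A 48-hour cytotoxicity screen used HT-1080-NT cells plated 2 hours before compound delivery. ATP-based CellTiter-Glo luminescence measured viability, normalized to DMSO and no-cell controls.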
IL1B secr inh: blocks inflammasome-driven IL-1 beta release | activity change, % at 57.5 µM | AID 743279 | THP-1 LPS/ATP IL-1B secretion, AlphaLISA, 16 h; stronger effect = lower value | actives 4.7% (n = 360,000); in the data active = activity change below about -50%; inconclusive = mostly about -30% to -49%
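Secreted IL-1B measured by AlphaLISA bead assay after 16 h compound exposure of THP-1 cells; compounds (final up to 57.5 uM) added 1 h before LPS (250 ng/mL) and ATP (1.25 mM) stimulation; lower signal means less secretion.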
DT40 TDP1 CPT: DT40-hTDP1 cell growth loss with CPT; chicken DT40 Tdp1-/-;hTDP1 cells + 20 nM CPT, ATP luminescence, 48 h; Potency, µM (titrated, usually from 46.2 µM), for the others: top-dose activity change, negative = growth inhibition, actives largely listed as inhibitors; actives 12% (n = 420,000); AID 686979; also: potency is read from the fitted curve at half-maximal effect; nearly all actives have a fitted effect of over 55% in size
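Cell growth measured by CellTiter-Glo luminescence after a minimum 48 h, 37 C compound exposure with 20 nM CPT in Tdp1-knockout DT40 cells stably expressing hTDP1, seeded 400/well; qHTS titration format.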
Starred values were filed as active, the others as inactive; i = inactive; ? = inconclusive; nt = not tested or not shown; ! = not active in a repeat; [ ] = dose if it differs, or a comment. This excerpt belongs to a sample that is enriched for hits. Unless noted, calls follow the shape of the dose curve; as a rule, active = well fitted curve in the direction sought with a large enough effect; inconclusive = small, poorly fitted or top-dose-only effect, or another doubt; inactive = no such curve, though single readings can be large; an effect the other way counts as inactive or inconclusive. Unless noted, % is scaled to controls: 0 for no effect and ±100 for the full control effect.

SMILES	12-LOX inh	DT40 TDP1 no CPT	HT1080 IDH1KD tx	HT1080-NT tox	IL1B secr inh	DT40 TDP1 CPT
Cc1ccc2c(c1)C(O)(C1COC(C)(C)CC1=O)C(=O)N2C (stereo not drawn)	3%	3.3µM*	23%	14%	40	5.2µM*
COc1cc(C(=O)/C=C/Nc2ccc(NC(C)=O)cc2)cc(OC)c1OC	-6%	?	18µM*	?	-20	?
O=C(NC(=S)N1CCc2ccccc21)c1ccccc1Cl	-12%	?	-9%	-19%	-14	?
Cc1cnc(CN2CC3(CCCN(c4ccc(C#N)cn4)C3)CCC2=O)cn1 (stereo not drawn)	-14%	nt	nt	nt	nt	nt
OC(CN1CCOCC1)CN1CCOCC1	?	-5%	9%	4%	18	-3%
Cc1ccc(/C=C/c2ccc(N(C)C)cc2)[n+](C)c1	?	0.41µM*	?	-30%	-2	0.52µM*
CCOC(=O)N1CCN(C(=S)Nc2cc(S(=O)(=O)N3CCOCC3)ccc2Cl)CC1	-2%	18µM*	-13%	3%	-11	?
COc1ccc2c(c1)CC(C(=O)NCCCN1CCN(c3cccc(Cl)c3)CC1)CO2 (stereo not drawn)	1%	18µM*	nt	nt	nt	18µM*
c1ccc(Cn2cc(CN3CCCOCC3)c(-c3cc4ccccc4o3)n2)cc1	34%	nt	nt	nt	nt	nt
CC(=O)NCCCNC(=O)c1cc(-c2ccccc2)nc2ccccc12	10%	nt	nt	nt	nt	nt
COc1ccc(-c2cc(C(=O)NCc3ccc(F)cc3)c3c(-c4ccc(F)cc4)[nH]nc3n2)cc1OC	1%	18µM*	nt	nt	nt	16µM*
COc1ccc(N(CC(=O)Nc2cc(OC)ccc2OC)S(=O)(=O)c2c(C)nn(C)c2C)cc1	40%	?	-17%	-24%	?	21µM*
Cc1cccc(C)c1NC(=O)C(c1ccccc1)n1c(=O)c(-c2cc3ccccc3[nH]2)nc2ccccc21 (stereo not drawn)	?	15µM*	?	?	6	16µM*
CN(C1=NS(=O)(=O)c2ccccc21)c1ccc(OC(=O)c2ccccc2F)cc1	-8%	?	3%	4%	-5	-23%
O=c1ccn([C@@H]2O[C@H](CNCc3c(OCc4ccccc4F)ccc4ccccc34)[C@@H](O)[C@H]2O)c(=O)[nH]1	-3%	?	?	?	-58*	16µM*
Cc1ccc(-c2c(CN3CCN(c4cccc(C)c4C)CC3)csc2C)cc1	?	21µM*	nt	nt	nt	15µM*
CN1C(=O)c2ccccc2Sc2ccc(NC(=O)NCc3ccccc3Br)cc21	0%	21µM*	nt	nt	nt	16µM*
Cc1ccccc1-c1nc(NC2CCNCC2)c2ccccc2n1	?	12µM*	nt	nt	nt	13µM*
Oc1cccc(C2c3[nH]c4ccccc4c3CCN2Cc2ccoc2)c1 (stereo not drawn)	28%	-25%	-3%	1%	-4	-26%
CCN1CCN(Cc2ccc(NC(=O)c3cc(NC(=O)c4cncc(-c5cccs5)c4)cc(OC)c3)cc2C(F)(F)F)CC1	?	7.3µM*	18µM*	?	-104*!	16µM*
COc1ccc(CN(CCc2ccccc2)Cc2ccccc2)cc1OC	?	?	-17%	-13%	30	?
CCN(Cc1ccncc1)C(=O)CC1=C2CCCCC2N(C)C1=O (stereo not drawn)	15%	nt	nt	nt	nt	nt
NC(=O)COC(=O)CNC(=O)c1cc(Cl)cc([N+](=O)[O-])c1	23%	18%	23%	24%	12	22%
COc1ccc(-c2noc(-c3cccnc3N3CCN(c4ccc(OC)cc4)CC3)n2)cc1	-20%	8.2µM*	nt	nt	nt	15µM*
COc1ccc(-n2c(=O)c(CCc3ccccc3)nc3cnc(N4CCNCC4)nc32)cc1	-24%	-12%	nt	nt	nt	?
SMILES	12-LOX inh	DT40 TDP1 no CPT	HT1080 IDH1KD tx	HT1080-NT tox	IL1B secr inh	DT40 TDP1 CPT
CCCCn1c2nc3ccccc3nc2c2c(=O)n(CCC(C)C)cnc21	-8%	-24%	6%	-2%	18	-15%
CC1Cc2ccccc2N1C(=O)/C=C/c1cccc(F)c1 (stereo not drawn)	-1%	-29%	-12%	-18%	-69*	0%
Cc1cc(=O)oc2cc(OCC(=O)NC(=O)NC3CCCCC3)ccc12	-6%	nt	nt	nt	nt	nt
CC(SC(C)c1ccc(F)cc1)C(N)=O (stereo not drawn)	-12%	nt	nt	nt	nt	nt
CC(C)(C)[C@H]1CCC(=O)N([C@H](CC#N)Cc2ccccc2)CC1	0%	18µM*	16%	18%	-8	?
Cc1ccnc(NC(=O)c2ccc3c(c2)NC(=O)C(C)S3)c1 (stereo not drawn)	98%	?	-16%	-6%	-14	-22%
CC(=O)Nc1ccc(S(=O)(=O)Oc2cccc(N3C(=O)C4CC=CCC4C3=O)c2)cc1 (stereo not drawn)	-26%	21µM*	-1%	4%	51	?
O=C(Cc1ccccc1F)NCCC1CCN(C(=O)Nc2ccc(F)cc2F)CC1	44%	nt	nt	nt	nt	nt
CCCC(CCC)C(=O)Nc1cccc(-c2nc3cccnc3s2)c1	?	-2%	nt	nt	nt	-8%
COc1ccccc1CCN1CNc2c(c(=O)[nH]c(=O)n2-c2cccc(Cl)c2C)C1	-1%	nt	nt	nt	nt	nt
CS(=O)(=O)Nc1ccccc1C(=O)NCCSc1ccc(Cl)cc1	-6%	?	-24%	?	17	?
CCc1ccc2occ(CC(=O)N(Cc3ccc(F)cc3)C3CCS(=O)(=O)C3)c2c1 (stereo not drawn)	5%	nt	nt	nt	nt	nt
CCCCCN1CC(=O)N2[C@@H](Cc3c([nH]c4ccccc34)C2(C)C)C1=O	2%	?	-6%	-3%	35	?
Cc1ccc(S(=O)(=O)Nc2ccccc2-c2ccccc2NS(=O)(=O)c2ccc(C)cc2)cc1	0%	?	?	?	7	?
Cc1ccc(C(O)CN2C3=NCCN3c3ccccc32)cc1 (stereo not drawn)	0%	16µM*	2%	-1%	-10	23µM*
CC1=C(C(=O)Nc2ccc(C(=O)N3CCN(c4cccc(Cl)c4)CC3)cc2)SCCO1	-18%	-22%	-1%	-1%	?	?
N#Cc1c(N)n(C2OC(CO)C(O)C2O)c2ncnc(N)c12 (stereo not drawn)	-7%	0.021µM*	0.52µM*	1.3µM*	-102*	0.016µM*
CCCCOP(=O)(OCCCC)C1(NS(=O)(=O)c2ccccc2)C=CC(=O)c2ccccc21 (stereo not drawn)	16µM*	23µM*	23µM*	21µM*	6	16µM*
CCc1ccc(CNC(=O)CN2C(=O)c3cccnc3Oc3ccc(Cl)cc32)cc1	-22%	16µM*	nt	nt	nt	?
CN(Cc1ccccc1)C(=O)C[C@@H]1CCNC[C@@H]1Cc1cc(CN2CCCCC2)on1	5%[176 µM]	nt	nt	nt	nt	nt

Compound activity (PubChem BioAssay)
